Inconclusive results are not listed. Entries that show only a call come without a potency. Calls of active or inactive are those of the source. The call rests on the fitted dose curve; in most records, active means well fitted cell-killing curve with a large enough effect in the repeat runs; inconclusive means weak or mixed curves, or effect the other way; inactive means flat fitted curve, though single readings scatter.
Legend:
[1] = cAMP Responsive Elements (CRE) small molecule antagonists, cell-based qHTS assay: qHTS cell viability counter screen (AID 2060913); conditions: CRE-bla HEK293T viability, CellTiter-Glo luminescence, 5 h; series mostly up to 92.4 µM; further: nearly all actives have a fitted effect of over 40% in size
Summary of the method: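 Cytotoxicity counter screen multiplexed with the CRE-bla antagonist read: HEK293T cells in DMEM with dialyzed FBS and 25 mM HEPES were treated 3 hrs under 0.25 uM final NKH477, then viability measured by CellTiter-Glo luminescence.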

[2] = cAMP Responsive Elements (CRE) small molecule agonists, cell-based qHTS assay: qHTS cell viability counter screen (AID 2060914); conditions: CRE-bla HEK293T viability, CellTiter-Glo luminescence, 5 h; series mostly up to 92.4 µM; further: nearly all actives have a fitted effect of over 50% in size
Summary of the method: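 Cytotoxicity was measured as ATP luminescence (CellTiter-Glo, 30 min at room temperature) in the same wells as the CRE-bla FRET read-out. HEK293T CRE-bla cells had 3 h compound exposure at 37C/5% CO2.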

Compound | Potency [1] | Potency [2]
CCN(CC)C(=O)[C@@H]1C=C2c3cccc4[nH]cc(c34)C[C@H]2N(C)C1 | inactive | 
CCCCn1cc[n+](C)c1.[Cl][Fe-]([Cl])([Cl])[Cl] | inactive | 
COC(C)(C)CCCC(C)C/C=C/C(C)=C/C(=O)OC(C)C (configuration not stated) | inactive | 
CC(C)(C)OOC(C)(C)CCC(C)(C)OOC(C)(C)C | inactive | 
CCOP(=S)(OCC)OC(Cl)C(Cl)(Cl)Cl (configuration not stated) | inactive | 
CCOC(=O)[C@]1(c2ccccc2)Oc2ccccc2[C@@H]1N | inactive | 
ClCCN1CCCC1 | inactive | 
COc1ccc([N+](=O)[O-])cc1O | inactive | 
OC(Cn1cncn1)(c1ccc(F)cc1)c1ccccc1F (configuration not stated) | inactive | 
Brc1ccc(Oc2cc(Br)c(Br)cc2Br)c(Br)c1 | inactive | 
Nc1c(Cl)c(Cl)c(Cl)c(Cl)c1Cl | inactive | 
O=S(=O)(c1ccc(Cl)cc1)c1ccc(Cl)cc1 | inactive | 
Cc1cc(C)cc(OP(=O)(Oc2cc(C)cc(C)c2)Oc2cc(C)cc(C)c2)c1 | inactive | 
O=[N+]([O-])c1ccc(Cl)c(Cl)c1 | inactive | 
C=CC(=O)OC(C)(C)C | inactive | 
ClCCOCOCCCl | inactive | 
CCCCC/C=C\C/C=C\C/C=C\C/C=C\CCCC(=O)NCC(=O)O | inactive | 
CCN(CC)CCO | inactive | 
Clc1ccccc1-c1nnc(-c2ccccc2Cl)nn1 | inactive | 
CC(C)[N+](=O)[O-] | inactive | 
Cc1cccc(C)c1NC1=NCCCS1 | inactive | 

Compound | Potency [1] | Potency [2]
Nc1ccncc1 | inactive | 
O=C(O)CCCOc1ccc(Cl)cc1Cl | inactive | 
O=[N+]([O-])c1ccccc1CCl | inactive | 
CCCCCCBr | inactive | 
O=[N+]([O-])/C=C/c1ccccc1 | inactive | 
CCN(CC)C(=O)N[C@@H]1C=C2c3cccc4[nH]cc(c34)C[C@@H]2N(C)C1 | inactive | 
CSc1ccc(C(=O)C(C)(C)N2CCOCC2)cc1 | inactive | 
O=C(Cl)OCc1ccccc1 | inactive | 
c1ccc2c(c1)[nH]c1cnccc12 | inactive | 
CCCCOC(=O)c1ccccc1C(=O)OCc1ccccc1 | inactive | 
CN(C)C1CSSSC1 | inactive | 
O=C(Nc1ccc(F)cc1F)c1cccnc1Oc1cccc(C(F)(F)F)c1 | inactive | 
CCc1ccccc1N | inactive | 
NC(=O)OCCCc1ccccc1 | inactive | 
CN(N=O)c1ccccc1 | inactive | 
O=C(O)C(Cl)Br (configuration not stated) | inactive | 
CC(Cc1ccccc1)NCc1ccccc1Cl (configuration not stated) | inactive | 
CCCN(CC)CC1COC2(CCC(C(C)(C)C)CC2)O1 (configuration not stated) | inactive | 
CC(Cl)(Cl)[N+](=O)[O-] | inactive | inactive
Nc1ccc2ccccc2c1 | inactive | inactive
O=C(Cc1ccccc1)OCCc1ccccc1 | inactive | inactive

Compound | Potency [1] | Potency [2]
O=P(OCC(Br)CBr)(OCC(Br)CBr)OCC(Br)CBr (configuration not stated) | inactive | inactive
C[C@]12CC[C@H]3[C@@H](CC=C4C[C@@H](O)CC[C@@]43C)[C@@H]1CC[C@@H]2O | inactive | inactive
c1ccc2c(c1)OCC(C1=NCCN1)O2 (configuration not stated) | inactive | inactive
CCO[C@H]1O[C@@H]2OC3(C)CC[C@H]4[C@H](C)CC[C@@H]([C@H]1C)[C@@]24OO3 | inactive | inactive
CC1OC(C)OC(C)O1 (configuration not stated) | inactive | inactive
COc1cc(OC)nc(NC(=O)NS(=O)(=O)c2ncccc2OCC(F)(F)F)n1 | inactive | inactive
O=C(O)COc1ccc(Cl)cc1 | inactive | inactive
CC[C@@H](CO)NC(=O)[C@@H]1C=C2c3cccc4c3c(cn4C)C[C@H]2N(C)C1 | inactive | inactive
COC(=O)c1ccccc1CS(=O)(=O)NC(=O)Nc1nc(OC)cc(OC)n1 | inactive | inactive
CN(C)C1CCCCC1 | inactive | inactive
CCC1(c2ccccc2)CCC(=O)NC1=O (configuration not stated) | inactive | inactive
C[C@H]1CCCC(=O)CCC/C=C/c2cc(O)cc(O)c2C(=O)O1 | inactive | inactive
CC(C1CC1)C(O)(Cn1cncn1)c1ccc(Cl)cc1 (configuration not stated) | inactive | inactive
C#CC(C)(C)O | inactive | inactive
[O-][Cl+2]([O-])O | inactive | inactive
CCOP(=O)(OCC)Oc1nc(Cl)c(Cl)cc1Cl | inactive | inactive
C=CC(=O)N(C)C | inactive | inactive
O=C(O)c1ccc(=O)[nH]c1 | inactive | inactive
O=[N+]([O-])c1cc([As](=O)(O)O)ccc1O | inactive | inactive
C[N+](=O)[O-] | inactive | inactive
CC(=O)OC1(c2ccccc2)CCN(CCc2ccccc2)CC1 | inactive | inactive
